Compounds with a hit are over-represented: about 4.7% of the library has one in this group of screens.
EBI2 antag: blocks human EBI2 receptor beta-arrestin signaling | P32249 | EBI2 beta-arrestin recruitment, luminescence, 7a,25-OHC stimulated | inhibition, % at 5 µM | 360,000 tested, 0.81% active; in the data active = inhibition above about 38%;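 note: enzyme fragment complementation signal reports receptor beta-arrestin coupling in cells; 0% = agonist plus DMSO wells and 100% = wells without agonist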
Target sequence (P32249 whole entry, looked up, the tested form may be a part): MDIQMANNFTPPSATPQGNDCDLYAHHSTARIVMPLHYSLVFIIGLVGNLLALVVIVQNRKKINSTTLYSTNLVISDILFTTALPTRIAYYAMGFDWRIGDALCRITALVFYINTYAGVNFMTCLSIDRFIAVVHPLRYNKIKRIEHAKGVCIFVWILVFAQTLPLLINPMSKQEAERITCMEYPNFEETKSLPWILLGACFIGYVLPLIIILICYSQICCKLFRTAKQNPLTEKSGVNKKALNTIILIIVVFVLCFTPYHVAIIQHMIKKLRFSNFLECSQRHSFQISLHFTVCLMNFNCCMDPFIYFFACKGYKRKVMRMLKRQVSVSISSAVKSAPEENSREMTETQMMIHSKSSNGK
tim10-1 inh: tim10-1 yeast growth inhibition | S. cerevisiae tim10-1 ts strain growth, BacTiter-Glo, 24 h | inhibition, % at 20 µM | 330,000 tested, 2.2% active | AID 463190;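 active = inhibition of at least 40%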;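 note: mutant grown at 25 °C; 0% = DMSO wells with yeast and 100% = wells holding no yeast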
SKKanGAS inh: SKKanGAS growth inhibition; S. pyogenes SKKanGAS, kanamycin growth, BacTiter-Glo, 6 h; 300,000 tested, 1.3% active; inhibition, % at 7.5 µM;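 active = mean replicate score, as percent of positive control median, at least 50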;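 note: strain carries kanamycin resistance gene driven by streptokinase promoter and grows in 40 µg/ml kanamycin; loss of luminescence reflects streptokinase promoter inhibition or plain growth inhibition; 0% = median of DMSO wells and 100% = positive control at its reference dose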
tim23-1 inh: growth inhibitors of tim23-1 mutant yeast | 330,000 tested, 1.3% active | inhibition, % at 20 µM | S. cerevisiae tim23-1 growth, BacTiter-Glo luminescence, 24 h | AID 463212;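 active = growth inhibition of the mutant yeast at or above 50%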;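 note: temperature-sensitive mutant grown at 25 °C; plate controls were DMSO-treated mutant yeast for no effect and medium wells lacking yeast for full effect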
TIM10 inh: TIM10 yeast growth inhibition | S. cerevisiae TIM10 strain growth, BacTiter-Glo luminescence, 24 h | inhibition, % at 10 µM | 330,000 tested, 1.4% active;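 active = inhibition of 40% or more at the single tested concentration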;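 note: wild-type TIM10 isogenic control strain grown at permissive 25 °C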
PfHsp90 yeast 2: reduces growth (ATP signal) of yeast expressing P. falciparum Hsp90. 310,000 tested, 0.32% active. S. cerevisiae expressing PfHsp90, BacTiter-Glo ATP, 48 h; yeast lacking PDR1 and PDR3 efflux regulators. inhibition, % at 9.4 µM. AID 504621;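 active = every replicate shows inhibition above about 80%, whatever the replicate mean, limit read from the data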;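 note: 0% = DMSO neutral controls and 100% = 20 µM radicicol positive controls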
EBI2 conf: EBI2 (human) antagonism, single concentration confirmation. AID 651997. inhibition, % at 5 µM. EBI2 beta-arrestin luminescence, 7a,25-OHC antagonism. 2,400 tested, 29% active. shares compounds with EBI2 antag;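 active = inhibition of at least 50%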
EBI2 ag: activates EBI2, counter-screen for EBI2 antagonists; shares compounds with EBI2 antag; EBI2-expressing cells, agonist mode, luminescence, 60 min; 0% vehicle, 100% 7α,25-dihydroxycholesterol control; activation, % at 5 µM; 2,400 tested, under 10 active; AID 652000;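 active = activation of at least 50%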
bGal counter: beta-galactosidase inhibition counter-screen; shares compounds with EBI2 antag; purified beta-galactosidase, luminescent Galacton Star, 15 min; inhibition, % at 5 µM; 2,400 tested, 1% active;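 active = replicate-average signal at least 3 plate SD below neutral wells, shown as high inhibition, flagging enzyme-inhibiting false positives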;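 note: 0% = DMSO wells with enzyme and 100% = wells lacking enzyme; higher means stronger loss of beta-gal luminescence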
* marks the source's active call; other numbers are inactive results; . = not tested or not shown.

SMILES | EBI2 antag | tim10-1 inh | SKKanGAS inh | tim23-1 inh | TIM10 inh | PfHsp90 yeast 2 | EBI2 conf | EBI2 ag | bGal counter
FC(F)C(F)(F)Oc1cccc(Nc2nccn3c(-c4ccc5ccccc5c4)cnc23)c1 | 24 | . | . | . | . | . | . | . | .
CCN(CC(=O)NCc1ccc(Cl)cc1)C(=O)/C=C/c1ccc(C#N)cc1 | 51* | -11 | 8 | -6 | -15 | -5 | 34 | 0 | 7
COc1ccc(OC)c(CNn2c(-c3ccccc3F)nc3ccccc3c2=O)c1 | -7 | 35 | 8 | 36 | 33 | -14 | . | . | .
O=C1CCCN1c1nccs1 | 0 | -3 | -3 | -3 | -3 | 7 | . | . | .
O=[N+]([O-])c1ccc2[nH]c(O)c(N=NC3CCS(=O)(=O)C3)c2c1 (stereo not drawn) | -1 | -3 | 4 | -11 | -2 | 8 | . | . | .
CSC1=C(C#N)C(c2ccccc2Cl)C(C(C)=O)=C(C)N1 (stereo not drawn) | 65* | 3 | 5 | 1 | 6 | -22 | 48 | 3 | 10
OC[C@@H](O)[C@@H](O[C@@H]1O[C@H](CO)[C@H](O)[C@H](O)[C@H]1O)[C@H](O)[C@@H](O)CO | -3 | -4 | -4 | -2 | 3 | -9 | . | . | .
COc1ccc(C2=NN(C(=O)CSc3nc(=O)n4cc(C)ccc4n3)C(c3ccc(C)cc3)C2)cc1 (stereo not drawn) | 63* | 18 | 33 | 27 | 13 | . | 30 | 0 | 9
Clc1ccc(-c2cnc(Oc3ccccc3)nc2)cc1 | 73* | 15 | 5 | 16 | 10 | 15 | 46 | 3 | 4
COc1cc(C(C(=O)NC2CCCC2)N(CCO)C(=O)Cn2nnc(-c3ccc(C)o3)n2)ccc1O (stereo not drawn) | -5 | -2 | 25 | 19 | -9 | 5 | . | . | .
COc1ccc(-n2nnc3c(SCC(=O)N4CCCc5ccccc54)ncnc32)cc1 | 42* | -18 | -1 | -31 | -33 | 12 | 4 | 1 | 6
O=S(=O)(c1ccc(NC(=S)N/N=C/c2ccc(O)c(O)c2)cc1)N1CCOCC1 | 4 | 1 | 3 | -12 | -14 | 11 | . | . | .
Cc1ccc(C(=O)N2CCN(S(=O)(=O)c3ccc(C)cc3)CC2)cc1 | 5 | 17 | -1 | 11 | 10 | -3 | . | . | .
CCOC(=O)N1CCN(C(=O)/C=C/c2ccc(C(C)(C)C)cc2)CC1 | 62* | 17 | 6 | 22 | 6 | -23 | 53* | 1 | 8
O=C(N/N=C/c1cccc(OCc2ccccc2)c1)c1ccc(Br)cc1 | 36* | 8 | 12 | -7 | 6 | -10 | 23 | 1 | 6
Cc1cc(C)n(CC(O)Cn2c3ccccc3c3ccccc32)c(=O)n1 (stereo not drawn) | 1 | 0 | 8 | 3 | 19 | -39 | . | . | .
CC(=O)C1=NOC2C(=O)N(c3ccccc3)C(=O)C12 (stereo not drawn) | -1 | -1 | -1 | 1 | 1 | 37 | . | . | .
CCC(C)[C@H](NS(=O)(=O)c1ccc(C)cc1)C(=O)N1CCC(C(=O)N[C@@H](Cc2ccccc2)C(=O)O)CC1 (stereo partly drawn) | 2 | -2 | 0 | 14 | 3 | 3 | . | . | .
Cc1cc(Cl)ccc1Oc1ncc(-c2ccc(Cl)cc2)cn1 | 60* | -2 | 6 | 11 | 8 | -22 | 44 | 2 | 8
COc1ccc(CN(C)C(=O)Cc2c[nH]c3ccccc23)cc1 | 52* | 9 | -6 | 22 | 20 | -17 | 31 | 0 | -9
CCCCCCCCCOC(=O)C1N2C(=O)[C@@H](NC(=O)COc3ccccc3)[C@H]2SC1(C)C (stereo partly drawn) | 20 | 13 | 27 | 9 | 4 | . | . | . | .
Cc1[nH]c2ccc(C(=O)N3CCN(Cc4ccccc4)CC3)cc2c1C | 65* | 17 | 1 | 19 | 18 | 3 | 40 | 3 | 6
Cc1ccc(S(=O)(=O)N2CCN(S(=O)(=O)c3ccccc3Br)CC2)cc1 | 20 | 8 | . | 32 | 6 | 1 | . | . | .
COc1ccc(-c2coc3cc(O)cc(O)c3c2=O)cc1OC | -3 | -2 | 3 | 4 | 14 | -10 | . | . | .
NC(=S)N/N=C/c1coc2ccc(O)cc2c1=O | -2 | 2 | 2 | -14 | 4 | 17 | . | . | .
SMILES | EBI2 antag | tim10-1 inh | SKKanGAS inh | tim23-1 inh | TIM10 inh | PfHsp90 yeast 2 | EBI2 conf | EBI2 ag | bGal counter
Cc1ccc(C2=NNC(=O)C(c3ccc(Cl)cc3)C2)cc1 (stereo not drawn) | 53* | 28 | 7 | 45 | -17 | . | 40 | 0 | 9
COc1ccccc1C(=O)N1CCN(C(=O)c2oc3ccc(C)cc3c2C)CC1 | 65* | 19 | -2 | 26 | 7 | 4 | 40 | 0 | 6
COc1cccc(CC(=O)OCC(=O)NC(Cc2ccccc2)C(C)=O)c1 (stereo not drawn) | -8 | 15 | 1 | 7 | 16 | -4 | . | . | .
O=c1c2ccccc2nc(-c2ccccc2)n1Cc1ccc(Cl)cc1 | 4 | 32 | 24 | 33 | 25 | . | . | . | .
CCCCN(C(=O)CSCc1ccc(C)cc1)c1c(N)n(CCC)c(=O)[nH]c1=O | -6 | 5 | 2 | 15 | 2 | 8 | . | . | .
CCOc1cc(S(=O)(=O)N2CCC(Cc3ccccc3)CC2)c(OCC)cc1-n1cnnn1 | 45* | 9 | -6 | -8 | 9 | -12 | 22 | 1 | 5
Cc1c(C(=O)N2CCN(c3ccccn3)CC2)sc2ncnc(N3CCN(c4ccccc4)CC3)c12 | 17 | 14 | 12 | 14 | -4 | 3 | . | . | .
CC(C)Cn1c(N)c(C(=O)COC(=O)c2ccc(Cl)cc2)c(=O)n(C)c1=O | 3 | 32 | -2 | 31 | 33 | . | . | . | .
O=C(Nc1ncccn1)c1ccc([N+](=O)[O-])o1 | -13 | 0 | 20 | 5 | 14 | -24 | . | . | .
c1ccc(OCCNc2nc(NCC3CC3)nc3cc(-c4ccccc4)sc23)cc1 | 68* | . | . | . | . | . | 62* | -1 | -10
Cc1ccc(S(=O)(=O)N2CCN(C(=O)CSc3ccc(Cl)cc3)CC2)cc1 | 92* | -3 | -6 | 30 | -14 | -16 | 68* | 0 | 7
Cc1c(C(=O)N2CCN(c3ccccn3)CC2)oc2ccccc12 | 36* | 32 | -6 | 28 | 23 | . | 3 | -2 | -12

Bioassay records from PubChem.
